Experimental findings from PubChem BioAssay AID1508635 (National Center for Advancing Translational Sciences (NCATS), 2021) are described below.

The experiment concerns zebrafish Abcb4 (ABCB1 homolog). Nature of the experiment: qHTS for characterization and localization of zebrafish homologs of the human ABCB1 multidrug transporter: ABCB4 transfected cells. In outline:
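About 90 known P-gp substrates were titrated onto four cell lines: vector control, MDR-19 (human P-gp) and zebrafish Abcb4 or Abcb5 transfectants. After 72 h, ATP luminescence (CellTiter-Glo) gave curves; cytotoxic required AC50 < 10 uM, >50% response and inhibitory curve class.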

Records with an inconclusive call do not appear. Entries that show only a call come without a potency. Calls of active or inactive are those of the source. Calls follow the shape of the dose curve; as a rule, active = well fitted inhibition curve with a large enough effect; inconclusive = small, poorly fitted or top-dose-only effect; inactive = no such curve, though single readings can be large or run the other way.

In the case of `CC(C)CC(=O)Nc1n[nH]c2c1CN(C(=O)C1CCN(C)CC1)C2(C)C`, the Potency entry is “inactive”. Take `CCN(CCCO)CCCOc1ccc2c(Nc3cc(CC(=O)Nc4cccc(F)c4)[nH]n3)ncnc2c1`: the Potency entry was “inactive”. For `COc1cc2ncn(-c3cc(OCc4ccccc4C(F)(F)F)c(C(N)=O)s3)c2cc1OC`, the Potency is 19.1 µM (active). For the compound `CCn1c(-c2nonc2N)nc2c(C#CC(C)(C)O)ncc(OC[C@H]3CCCNC3)c21`, the Potency result is “inactive”. On to `CCN(CC)Cc1ccc(C(=O)N(CCc2ccccc2OC)[C@@H]2CCNC2)cc1`, for which the Potency entry is “inactive”. As to `C=C1CO[C@@]2(O[C@H]3CC4C5CC=C6C[C@@H](O)C[C@@H](O[C@@H]7OC[C@H](O)[C@H](O[C@@H]8OC[C@@H](O)[C@H](O)[C@H]8O)[C@H]7O[C@@H]7O[C@@H](C)[C@H](OC(C)=O)[C@@H](OC(C)=O)[C@H]7OC(C)=O)[C@]6(C)C5CC[C@]4(C)[C@@H]3[C@@H]2C)[C@@H](O)[C@H]1OC1OC(C)C(O)C(O)C1O` (stereo partly specified), the activity change, negative = inhibition was 4.44% [at 8.96 µM] (inactive).

As for `Cc1[nH]c2ccccc2c1CCNCc1ccc(/C=C/C(=O)NO)cc1`, the Potency is 2.96 µM (active).

Turning to `COc1ccc(CC2C(=O)NC(C)C(=O)N(C)C3Cc4ccc(cc4)Oc4cc(ccc4OC4OC(CO)C(O)C(O)C4O)CC(C(=O)NC(C)C(=O)NC(C)C(=O)N2C)N(C)C3=O)cc1` (stereo unspecified), the Potency entry is “inactive”. Take `C[C@@]12O[C@@H](C[C@]1(O)CO)n1c3ccccc3c3c4c(c5c6ccccc6n2c5c31)CNC4=O`: the Potency was 5.26 µM (active). For `Cc1nc(Nc2n[nH]c3c2CN(C(=O)N[C@H](CN(C)C)c2ccccc2)C3(C)C)c2sccc2n1`, the Potency result was “inactive”. Take `CC(C)(C)c1cnc(CSc2cnc(NC(=O)C3CCNCC3)s2)o1`: the Potency is 38.2 µM (active).
